# Paper PMC7862700, “An all-to-all approach to the identification of sequence-specific readers for epigenetic DNA modifications on cytosine”
# Key:
# Assay in all cases: DAPPL (digital affinity profiling via proximity ligation, sequencing); 10 mM Tris-HCl pH 7.5, 50 mM NaCl, 1 mM DTT, 4% glycerol, room temperature, 30 min; GST-TFs on glutathione beads, 16-mer random dsDNA library, 0.1% formaldehyde crosslink after washing; high values mean tight binding
# FEV = target: T1, FEV (Homo sapiens, UniProt Q99581 1-238); details: protein: recombinant; tags: N-terminal GST; dsDNA, one strand shown
# T1 sequence: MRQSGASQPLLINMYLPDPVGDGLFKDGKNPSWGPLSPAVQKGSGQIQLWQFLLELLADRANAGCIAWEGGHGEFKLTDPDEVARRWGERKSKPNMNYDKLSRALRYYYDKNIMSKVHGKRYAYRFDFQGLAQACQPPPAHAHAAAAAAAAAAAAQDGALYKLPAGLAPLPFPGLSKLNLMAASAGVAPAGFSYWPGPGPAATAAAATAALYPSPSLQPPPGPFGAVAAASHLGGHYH
# In short: (§1)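 Human transcription factors were made in yeast as GST fusions, captured on glutathione beads and barcoded with DNA. With a tag-only sample included, the pool was incubated with 200 nmole of a random double-stranded 16-mer DNA library in Tris/NaCl/DTT/glycerol buffer at room temperature for 30 min, then crosslinked with 0.1% formaldehyde after washing, ligated by proximity, amplified and sequenced. For binding signal, each hexamer's read frequency for a factor is divided by its frequency for the tag-only sample.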
# ETV5 = ETV5 (Homo sapiens, UniProt P41161 1-510); details: protein: recombinant; tags: N-terminal GST; dsDNA, one strand shown
# Sequence of ETV5 (P41161 whole entry): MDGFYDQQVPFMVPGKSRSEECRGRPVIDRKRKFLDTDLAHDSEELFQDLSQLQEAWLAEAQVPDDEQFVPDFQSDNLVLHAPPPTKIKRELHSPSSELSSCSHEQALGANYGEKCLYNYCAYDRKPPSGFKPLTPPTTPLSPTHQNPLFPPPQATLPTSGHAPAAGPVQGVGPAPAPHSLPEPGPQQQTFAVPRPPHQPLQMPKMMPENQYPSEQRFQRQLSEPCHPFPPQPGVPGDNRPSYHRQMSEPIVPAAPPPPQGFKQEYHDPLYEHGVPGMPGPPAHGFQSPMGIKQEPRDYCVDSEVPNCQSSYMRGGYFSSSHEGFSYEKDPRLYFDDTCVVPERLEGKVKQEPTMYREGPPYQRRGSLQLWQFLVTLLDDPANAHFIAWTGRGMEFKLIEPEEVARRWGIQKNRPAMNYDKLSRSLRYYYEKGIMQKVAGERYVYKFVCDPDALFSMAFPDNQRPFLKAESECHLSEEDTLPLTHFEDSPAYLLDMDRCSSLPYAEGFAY
# In short: as §1
# HSF1 = HSF1 (Homo sapiens, UniProt Q00613 1-529); details: protein: recombinant; tags: N-terminal GST; chain copies: 3; dsDNA, one strand shown
# Sequence of HSF1 (Q00613 whole entry): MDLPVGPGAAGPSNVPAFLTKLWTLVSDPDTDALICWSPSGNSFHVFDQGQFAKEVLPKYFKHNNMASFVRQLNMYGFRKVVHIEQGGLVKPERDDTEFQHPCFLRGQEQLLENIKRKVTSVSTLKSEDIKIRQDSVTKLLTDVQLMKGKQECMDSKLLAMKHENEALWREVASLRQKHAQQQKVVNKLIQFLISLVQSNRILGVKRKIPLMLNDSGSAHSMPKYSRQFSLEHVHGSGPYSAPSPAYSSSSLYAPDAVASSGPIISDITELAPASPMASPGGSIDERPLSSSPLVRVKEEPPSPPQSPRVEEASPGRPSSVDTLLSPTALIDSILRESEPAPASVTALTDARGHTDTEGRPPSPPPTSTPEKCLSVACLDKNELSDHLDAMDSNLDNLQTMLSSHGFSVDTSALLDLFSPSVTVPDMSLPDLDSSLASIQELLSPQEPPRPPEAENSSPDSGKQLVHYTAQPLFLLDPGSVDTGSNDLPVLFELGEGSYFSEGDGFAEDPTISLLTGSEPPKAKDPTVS
# In short: as §1
# SPIC = target: T2, SPIC (Homo sapiens, UniProt Q8N5J4 1-248); details: protein: recombinant; tags: N-terminal GST; dsDNA, one strand shown
# T2 sequence: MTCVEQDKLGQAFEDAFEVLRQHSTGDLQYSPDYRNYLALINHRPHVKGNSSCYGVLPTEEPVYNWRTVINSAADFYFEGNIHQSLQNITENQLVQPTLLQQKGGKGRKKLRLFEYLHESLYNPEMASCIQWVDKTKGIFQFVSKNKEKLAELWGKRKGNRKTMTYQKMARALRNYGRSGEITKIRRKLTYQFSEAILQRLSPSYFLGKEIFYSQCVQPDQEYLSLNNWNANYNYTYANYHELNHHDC
# In short: as §1
# ELF4 = ELF4 (Homo sapiens, UniProt Q99607 1-663); details: protein: recombinant; tags: N-terminal GST; dsDNA, one strand shown
# Sequence of ELF4 (Q99607 whole entry): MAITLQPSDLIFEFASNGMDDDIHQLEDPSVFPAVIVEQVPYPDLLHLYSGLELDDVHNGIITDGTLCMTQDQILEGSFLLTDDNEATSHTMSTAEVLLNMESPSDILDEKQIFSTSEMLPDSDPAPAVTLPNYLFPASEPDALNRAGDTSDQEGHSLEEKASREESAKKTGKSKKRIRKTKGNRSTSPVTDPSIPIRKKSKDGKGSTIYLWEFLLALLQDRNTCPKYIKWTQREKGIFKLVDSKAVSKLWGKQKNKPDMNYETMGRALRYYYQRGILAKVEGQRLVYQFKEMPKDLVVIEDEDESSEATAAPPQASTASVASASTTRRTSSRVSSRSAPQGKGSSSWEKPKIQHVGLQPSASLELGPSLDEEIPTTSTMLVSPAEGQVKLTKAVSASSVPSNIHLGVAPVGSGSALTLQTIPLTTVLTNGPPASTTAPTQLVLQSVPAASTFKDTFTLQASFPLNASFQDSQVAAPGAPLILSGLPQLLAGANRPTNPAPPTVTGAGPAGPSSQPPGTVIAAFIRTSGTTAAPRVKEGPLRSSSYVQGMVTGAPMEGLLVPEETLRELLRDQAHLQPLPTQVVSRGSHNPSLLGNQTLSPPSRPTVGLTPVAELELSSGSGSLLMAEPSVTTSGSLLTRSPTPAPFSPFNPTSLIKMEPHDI
# In short: as §1
# ELK4 = target: T3, ELK4 (Homo sapiens, UniProt P28324-2 1-405); details: protein: recombinant; tags: N-terminal GST; dsDNA, one strand shown
# T3 sequence: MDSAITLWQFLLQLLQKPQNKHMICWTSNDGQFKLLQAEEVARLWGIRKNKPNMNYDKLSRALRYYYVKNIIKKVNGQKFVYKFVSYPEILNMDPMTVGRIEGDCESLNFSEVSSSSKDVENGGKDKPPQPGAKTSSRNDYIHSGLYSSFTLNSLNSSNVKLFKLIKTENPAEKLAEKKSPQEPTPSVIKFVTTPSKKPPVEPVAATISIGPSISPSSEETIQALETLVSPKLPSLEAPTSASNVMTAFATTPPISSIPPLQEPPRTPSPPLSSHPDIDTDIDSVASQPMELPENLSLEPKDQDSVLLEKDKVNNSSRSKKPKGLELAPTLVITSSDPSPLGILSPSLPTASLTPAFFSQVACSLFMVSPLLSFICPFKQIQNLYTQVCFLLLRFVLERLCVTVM
# In short: as §1
# ETV2 = target: T4, ETV2 (Homo sapiens, UniProt O00321 1-342); details: protein: recombinant; tags: N-terminal GST; dsDNA, one strand shown
# T4 sequence: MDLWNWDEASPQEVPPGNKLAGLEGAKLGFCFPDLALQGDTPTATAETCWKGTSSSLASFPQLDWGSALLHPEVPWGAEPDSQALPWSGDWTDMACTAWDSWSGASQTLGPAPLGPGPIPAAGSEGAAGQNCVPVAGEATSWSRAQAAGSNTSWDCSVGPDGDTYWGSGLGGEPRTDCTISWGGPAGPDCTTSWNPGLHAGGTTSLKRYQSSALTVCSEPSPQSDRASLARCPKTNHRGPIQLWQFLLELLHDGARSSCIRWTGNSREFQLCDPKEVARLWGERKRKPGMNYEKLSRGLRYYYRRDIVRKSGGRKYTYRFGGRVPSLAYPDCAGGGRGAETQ
# In short: as §1
# ELF3 = target: T5, ELF3 (Homo sapiens, UniProt P78545 1-371); details: protein: recombinant; tags: N-terminal GST; dsDNA, one strand shown
# T5 sequence: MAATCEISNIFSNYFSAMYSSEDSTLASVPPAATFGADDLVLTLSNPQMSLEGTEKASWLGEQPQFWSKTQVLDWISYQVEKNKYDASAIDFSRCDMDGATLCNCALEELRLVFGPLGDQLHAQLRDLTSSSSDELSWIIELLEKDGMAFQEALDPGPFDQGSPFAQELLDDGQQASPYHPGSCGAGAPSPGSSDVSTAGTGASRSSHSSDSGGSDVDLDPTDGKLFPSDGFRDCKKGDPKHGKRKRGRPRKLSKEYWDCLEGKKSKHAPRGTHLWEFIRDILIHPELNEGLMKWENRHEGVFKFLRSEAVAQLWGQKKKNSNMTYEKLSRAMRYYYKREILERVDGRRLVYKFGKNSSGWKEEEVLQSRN
# In short: as §1
# CRX = CRX (Homo sapiens, UniProt O43186 1-299); details: protein: recombinant; tags: N-terminal GST; dsDNA, one strand shown
# Sequence of CRX (O43186 whole entry): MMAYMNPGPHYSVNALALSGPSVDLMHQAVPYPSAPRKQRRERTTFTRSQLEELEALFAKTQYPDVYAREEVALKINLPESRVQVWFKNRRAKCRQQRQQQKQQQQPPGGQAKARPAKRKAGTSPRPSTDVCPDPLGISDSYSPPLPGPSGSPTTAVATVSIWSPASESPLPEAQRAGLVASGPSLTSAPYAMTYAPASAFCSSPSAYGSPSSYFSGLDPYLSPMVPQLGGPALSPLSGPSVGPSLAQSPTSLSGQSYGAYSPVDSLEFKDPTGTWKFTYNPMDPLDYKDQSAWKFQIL
# In short: as §1
# ETV1 = ETV1 (Homo sapiens, UniProt P50549 1-477); details: protein: recombinant; tags: N-terminal GST; dsDNA, one strand shown
# Sequence of ETV1 (P50549 whole entry): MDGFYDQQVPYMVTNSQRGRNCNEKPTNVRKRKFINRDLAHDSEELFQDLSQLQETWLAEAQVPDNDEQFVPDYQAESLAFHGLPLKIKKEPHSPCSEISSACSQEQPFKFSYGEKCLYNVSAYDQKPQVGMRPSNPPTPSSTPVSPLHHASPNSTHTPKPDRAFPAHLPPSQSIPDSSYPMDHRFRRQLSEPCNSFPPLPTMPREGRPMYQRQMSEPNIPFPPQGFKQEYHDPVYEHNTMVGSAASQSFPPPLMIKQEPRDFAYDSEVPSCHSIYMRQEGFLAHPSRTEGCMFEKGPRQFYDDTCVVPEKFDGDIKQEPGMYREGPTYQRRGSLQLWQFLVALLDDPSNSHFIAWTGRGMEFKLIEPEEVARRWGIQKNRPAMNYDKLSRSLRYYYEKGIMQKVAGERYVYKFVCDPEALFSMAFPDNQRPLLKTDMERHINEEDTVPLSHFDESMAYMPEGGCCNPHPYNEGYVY
# In short: as §1
# ERF = target: T6, ERF (Homo sapiens, UniProt P50548 1-548); details: protein: recombinant; tags: N-terminal GST; dsDNA, one strand shown
# T6 sequence: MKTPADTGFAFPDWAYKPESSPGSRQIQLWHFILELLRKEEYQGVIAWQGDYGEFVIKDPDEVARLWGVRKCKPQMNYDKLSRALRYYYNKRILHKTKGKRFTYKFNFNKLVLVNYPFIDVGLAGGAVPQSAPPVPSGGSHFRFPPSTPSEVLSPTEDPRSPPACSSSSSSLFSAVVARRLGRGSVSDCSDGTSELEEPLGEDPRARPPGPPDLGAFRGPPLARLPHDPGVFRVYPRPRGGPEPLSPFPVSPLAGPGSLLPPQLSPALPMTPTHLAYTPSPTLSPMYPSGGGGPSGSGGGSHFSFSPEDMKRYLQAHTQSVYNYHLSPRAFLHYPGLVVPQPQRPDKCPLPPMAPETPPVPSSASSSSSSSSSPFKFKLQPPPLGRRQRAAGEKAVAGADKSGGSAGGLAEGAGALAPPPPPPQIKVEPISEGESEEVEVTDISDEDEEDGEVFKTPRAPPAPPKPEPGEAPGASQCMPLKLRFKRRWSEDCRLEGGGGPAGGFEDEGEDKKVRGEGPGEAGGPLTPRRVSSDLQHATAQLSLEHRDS
# In short: as §1
# ETV3L = target: T7, ETV3L (Homo sapiens, UniProt Q6ZN32 1-361); details: protein: recombinant; tags: N-terminal GST; dsDNA, one strand shown
# T7 sequence: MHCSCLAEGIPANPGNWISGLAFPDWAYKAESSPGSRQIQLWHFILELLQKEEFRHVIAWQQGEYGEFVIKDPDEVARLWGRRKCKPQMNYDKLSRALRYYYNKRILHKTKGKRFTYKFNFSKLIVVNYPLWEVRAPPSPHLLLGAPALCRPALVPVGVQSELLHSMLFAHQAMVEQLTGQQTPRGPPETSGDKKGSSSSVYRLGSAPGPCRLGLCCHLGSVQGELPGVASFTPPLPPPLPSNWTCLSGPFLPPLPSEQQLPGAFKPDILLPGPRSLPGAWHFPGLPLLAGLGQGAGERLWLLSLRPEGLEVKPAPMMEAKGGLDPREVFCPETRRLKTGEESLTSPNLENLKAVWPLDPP
# In short: as §1
# ETS2 = target: T8, ETS2 (Homo sapiens, UniProt P15036 1-469); details: protein: recombinant; tags: N-terminal GST; dsDNA, one strand shown
# T8 sequence: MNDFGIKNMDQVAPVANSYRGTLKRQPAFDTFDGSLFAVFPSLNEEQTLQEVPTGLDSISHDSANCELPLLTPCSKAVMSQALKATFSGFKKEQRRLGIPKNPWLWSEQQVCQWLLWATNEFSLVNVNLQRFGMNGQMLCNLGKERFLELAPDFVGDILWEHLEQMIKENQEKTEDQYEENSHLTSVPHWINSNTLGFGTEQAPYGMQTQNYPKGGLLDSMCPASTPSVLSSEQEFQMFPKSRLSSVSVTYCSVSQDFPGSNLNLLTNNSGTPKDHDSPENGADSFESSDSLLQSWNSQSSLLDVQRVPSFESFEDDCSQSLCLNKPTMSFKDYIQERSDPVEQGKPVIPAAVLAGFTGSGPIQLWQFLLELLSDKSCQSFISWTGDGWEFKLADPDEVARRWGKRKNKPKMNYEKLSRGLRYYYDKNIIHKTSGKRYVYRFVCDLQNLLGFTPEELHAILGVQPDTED
# In short: as §1
# SPDEF = target: T9, SPDEF (Homo sapiens, UniProt O95238 1-335); details: protein: recombinant; tags: N-terminal GST; dsDNA, one strand shown
# T9 sequence: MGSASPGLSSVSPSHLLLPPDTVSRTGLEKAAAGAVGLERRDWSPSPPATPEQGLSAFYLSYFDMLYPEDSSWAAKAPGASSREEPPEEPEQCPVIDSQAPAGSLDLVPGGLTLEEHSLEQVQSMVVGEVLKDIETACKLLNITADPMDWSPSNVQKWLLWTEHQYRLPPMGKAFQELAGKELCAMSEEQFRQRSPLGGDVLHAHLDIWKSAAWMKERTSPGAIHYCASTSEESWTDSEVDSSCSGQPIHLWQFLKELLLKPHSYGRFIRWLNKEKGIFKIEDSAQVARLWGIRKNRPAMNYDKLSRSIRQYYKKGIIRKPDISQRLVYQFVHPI
# In short: as §1
# ETV7 = target: T10, ETV7 (Homo sapiens, UniProt Q9Y603 1-341); details: protein: recombinant; tags: N-terminal GST; dsDNA, one strand shown
# T10 sequence: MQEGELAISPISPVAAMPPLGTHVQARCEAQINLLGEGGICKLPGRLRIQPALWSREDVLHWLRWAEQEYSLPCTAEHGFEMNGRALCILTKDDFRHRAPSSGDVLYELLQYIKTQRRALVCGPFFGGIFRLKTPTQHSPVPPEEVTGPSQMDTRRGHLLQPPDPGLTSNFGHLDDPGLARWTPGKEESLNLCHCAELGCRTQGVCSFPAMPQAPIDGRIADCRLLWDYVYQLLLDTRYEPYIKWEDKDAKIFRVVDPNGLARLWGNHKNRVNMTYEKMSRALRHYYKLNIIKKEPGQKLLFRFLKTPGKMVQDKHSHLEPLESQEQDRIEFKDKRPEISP
# In short: as §1
# ELF5 = target: T11, ELF5 (Homo sapiens, UniProt Q9UKW6-2 1-255); details: protein: recombinant; tags: N-terminal GST; dsDNA, one strand shown
# T11 sequence: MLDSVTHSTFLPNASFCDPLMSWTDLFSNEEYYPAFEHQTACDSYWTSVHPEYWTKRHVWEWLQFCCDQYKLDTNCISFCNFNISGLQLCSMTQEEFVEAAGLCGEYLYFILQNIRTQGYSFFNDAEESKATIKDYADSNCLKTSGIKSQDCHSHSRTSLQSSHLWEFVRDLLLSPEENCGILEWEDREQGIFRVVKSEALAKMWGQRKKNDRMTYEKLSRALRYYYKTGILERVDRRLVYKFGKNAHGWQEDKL
# In short: as §1
# ETV3 = target: T12, ETV3 (Homo sapiens, UniProt P41162-2 1-143); details: protein: recombinant; tags: N-terminal GST; dsDNA, one strand shown
# T12 sequence: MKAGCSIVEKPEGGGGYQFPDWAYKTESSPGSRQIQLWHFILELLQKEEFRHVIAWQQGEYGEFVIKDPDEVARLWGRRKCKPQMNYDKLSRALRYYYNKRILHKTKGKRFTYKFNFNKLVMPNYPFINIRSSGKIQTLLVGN
# In short: as §1
# ETV6 = ETV6 (Homo sapiens, UniProt P41212 1-452); details: protein: recombinant; tags: N-terminal GST; dsDNA, one strand shown
# Sequence of ETV6 (P41212 whole entry): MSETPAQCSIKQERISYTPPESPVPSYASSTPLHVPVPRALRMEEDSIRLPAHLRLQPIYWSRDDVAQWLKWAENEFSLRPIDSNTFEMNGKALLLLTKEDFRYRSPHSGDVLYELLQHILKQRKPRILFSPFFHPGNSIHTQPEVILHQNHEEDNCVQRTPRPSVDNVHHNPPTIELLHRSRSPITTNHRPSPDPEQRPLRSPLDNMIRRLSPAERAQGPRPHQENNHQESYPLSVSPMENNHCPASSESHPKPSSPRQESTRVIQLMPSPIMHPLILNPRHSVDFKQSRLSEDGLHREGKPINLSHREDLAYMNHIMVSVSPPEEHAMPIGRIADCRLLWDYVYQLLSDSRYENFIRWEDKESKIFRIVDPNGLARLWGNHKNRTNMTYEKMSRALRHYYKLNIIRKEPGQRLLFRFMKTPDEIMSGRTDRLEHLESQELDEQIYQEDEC
# In short: as §1
sequence,measurement,setting,value
TAATGC,binding signal,FEV,"1.17 fold enrichment (6-mer frequency, TF over GST control)"
same,binding signal,ETV5,"1.16 fold enrichment (6-mer frequency, TF over GST control)"
same,binding signal,HSF1,"1.63 fold enrichment (6-mer frequency, TF over GST control)"
same,binding signal,SPIC,"1.21 fold enrichment (6-mer frequency, TF over GST control)"
same,binding signal,ELF4,"1.28 fold enrichment (6-mer frequency, TF over GST control)"
same,binding signal,ELK4,"1.23 fold enrichment (6-mer frequency, TF over GST control)"
same,binding signal,ETV2,"1.29 fold enrichment (6-mer frequency, TF over GST control)"
same,binding signal,ELF3,"1.23 fold enrichment (6-mer frequency, TF over GST control)"
same,binding signal,CRX,"2.32 fold enrichment (6-mer frequency, TF over GST control)"
same,binding signal,ETV1,"1.28 fold enrichment (6-mer frequency, TF over GST control)"
same,binding signal,ERF,"1.07 fold enrichment (6-mer frequency, TF over GST control)"
same,binding signal,ETV3L,"1.16 fold enrichment (6-mer frequency, TF over GST control)"
same,binding signal,ETS2,"1.2 fold enrichment (6-mer frequency, TF over GST control)"
same,binding signal,SPDEF,"1.17 fold enrichment (6-mer frequency, TF over GST control)"
same,binding signal,ETV7,"1.13 fold enrichment (6-mer frequency, TF over GST control)"
same,binding signal,ELF5,"1.17 fold enrichment (6-mer frequency, TF over GST control)"
same,binding signal,ETV3,"1.16 fold enrichment (6-mer frequency, TF over GST control)"
same,binding signal,ETV6,"1.13 fold enrichment (6-mer frequency, TF over GST control)"
